NR3A LBD binder – NR3A (human) ligand-binding domain modulation; actives 2.5% (n = 340,000); NR3A LBD differential scanning fluorimetry, Tm shift; 0% = protein alone, 100% = glycine-bound protein; Tm shift relative to glycine control, % at 25 µM;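 active = melting temperature shift of at least 10% of the positive control shift, at one fixed dose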
sPLA2-III inh – Blocks human group III sPLA2 activity; Q9NZ20; QFRET BODIPY PC-A2 liposome hydrolysis, fluorescence; inhibition, % at 12.2 µM; actives 0.56% (n = 370,000);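 active = inhibition above mean plus 3 SD of compounds lying within the high and low control bounds, cut at about 19% in these data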;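 note: 0% = median of test compound wells and 100% = no enzyme DMSO wells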
Target sequence (Q9NZ20 whole entry, looked up): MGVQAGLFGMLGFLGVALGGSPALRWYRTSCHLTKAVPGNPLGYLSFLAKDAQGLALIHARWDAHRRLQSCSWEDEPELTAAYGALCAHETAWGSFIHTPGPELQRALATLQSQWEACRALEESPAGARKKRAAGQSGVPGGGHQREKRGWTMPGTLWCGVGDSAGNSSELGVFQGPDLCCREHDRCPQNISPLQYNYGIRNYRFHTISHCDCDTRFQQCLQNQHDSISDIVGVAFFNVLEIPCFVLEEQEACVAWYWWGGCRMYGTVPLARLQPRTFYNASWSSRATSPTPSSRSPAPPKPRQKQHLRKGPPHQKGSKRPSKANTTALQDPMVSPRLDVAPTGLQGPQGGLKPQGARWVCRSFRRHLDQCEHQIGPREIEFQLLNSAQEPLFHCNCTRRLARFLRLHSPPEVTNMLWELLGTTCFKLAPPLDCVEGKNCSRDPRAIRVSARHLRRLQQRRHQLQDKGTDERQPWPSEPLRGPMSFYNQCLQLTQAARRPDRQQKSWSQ
SUMO HTRF inh – inhibitors of human SUMOylation (UBC9). HTRF SUMOylation assay, SAE1/SAE2 + UBC9, in vitro. inhibition, % at 35 µM. actives 0.36% (n = 290,000). AID 2006; in the data active = inhibition above about 50%, passing the limit was not always enough; inconclusive = no clear call, values can overlap the other calls
UBC13 polyUb – blocks human UBC13 polyubiquitin chain formation. P61088. TR-FRET. inhibition, % at 20 µM. actives 0.47% (n = 330,000); in the data active = inhibition above about 45%, passing the limit was not always enough; inconclusive = no clear call, values can overlap the other calls
Target sequence (P61088 whole entry, looked up): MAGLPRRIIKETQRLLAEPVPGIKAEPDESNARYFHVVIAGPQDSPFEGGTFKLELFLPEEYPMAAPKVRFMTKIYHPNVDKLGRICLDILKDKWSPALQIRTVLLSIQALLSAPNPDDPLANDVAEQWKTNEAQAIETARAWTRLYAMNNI
sPLA2 confirm – human GIII-sPLA2 inhibition, confirmation; inhibition, % at 12.2 µM; recombinant hGIII-sPLA2, BODIPY PC-A2 QFRET fluorescence; AID 743280; actives 34% (n = 2,000); shares compounds with sPLA2-III inh;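 active = mean inhibition across triplicates above the hit cutoff set in the earlier primary screen, cut at about 19% in these data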;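 note: 0% = enzyme with DMSO and 100% = DMSO wells lacking enzyme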
BODIPY interf – optically interferes with 535nm fluorescence in sPLA2 counter-screen. shares compounds with sPLA2-III inh. BODIPY FL product fluorescence interference, QFRET. inhibition, % at 12.2 µM. actives 8.5% (n = 2,000). AID 743282;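 active = average inhibition above the solvent-only control mean plus 3 SD, cut at about 6% in these data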;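 note: 0% = DMSO with substrate plus product and 100% = DMSO with substrate alone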
BODIPY interf DR – interferes with 535nm fluorescence in dose response counter-screen; shares compounds with sPLA2-III inh; BODIPY FL product fluorescence interference, cell-free; IC50, µM; 240 tested, under 10 active; AID 743455;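 active = IC50 at or below 10 µM; inactive = IC50 above 10 µM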
The depositor's hits bear a star; u = inconclusive; x = no result shown. In the library only some 3.3% were active in any assay of this set; here they are far more common.

SMILES | NR3A LBD binder | sPLA2-III inh | SUMO HTRF inh | UBC13 polyUb | sPLA2 confirm | BODIPY interf | others
O=C1N=c2ccccc2=C1c1sc(=S)n(NC(=O)c2cccc(O)c2)c1O | -2.2 | 1.4 | -2.3 | x | x | x
CCc1ccccc1NC(=O)CCS(=O)(=O)c1ccc(C)cc1 | -2.7 | 19.7* | 5.8 | 5.6 | -1.7 | -4.1
CCNC(=S)NNc1nnc(-c2ccccc2)c(-c2ccccc2)n1 | 1.6 | 24.2* | -9.2 | -1.4 | 50.4* | 0.3 | BODIPY interf DR=>122
Cc1cc(NC(=O)c2ccc(NS(=O)(=O)c3ccc(C)c(C)c3)cc2)no1 | x | -20.8 | x | x | x | x
CC(N)c1csc(Nc2nncc3ccccc23)n1 (stereo not given) | x | 23.5* | x | x | 2.4 | -7.9
CC(C)CNC(=O)C1CSCCS(=O)(=O)N1Cc1ccccc1 (stereo not given) | x | 9.7 | x | x | x | x
Nc1[nH]nc2nnc(-c3c(-c4ccccc4)nn4ccccc34)cc12 | x | 21.6* | x | x | 8.6 | -3.2
N#Cc1c(-c2cccs2)cc(C2CC2)nc1SCC(N)=O | 3.4 | 35.1* | 13.4 | 3.6 | 12.4 | -1.8
O=C(NNC(=O)c1ccc2ccccc2c1O)c1cccs1 | -1.0 | 7.3 | -22.4 | -1.5 | x | x
O=C(/C(=C\c1ccccc1)c1nc2ccccc2[nH]1)c1ccc(Cl)cc1 | 9.2 | 6.0 | -17.4 | -15.8 | x | x
COc1cccc(C(=O)NNC(=O)c2ccccc2)c1 | 1.6 | 2.7 | -7.6 | -1.1 | x | x
CCCC[n+]1ccn(-c2nc3ccccc3nc2[N-]S(=O)(=O)c2ccc(Br)cc2)c1 | 1.2 | 20.8* | 20.6 | 24.1 | 0.4 | -12.4
O=C(NNc1nc2ccc(Cl)cc2s1)c1cc(-c2cccs2)nc2ccccc12 | -5.1 | 28.3* | 26.3 | -72.8 | 34.5* | 12.7*
CC1(C)Nc2cccc3cccc(c23)N1 | 0.6 | 17.9 | x | x | x | x
CCOC(=O)c1ccc(NC(=S)NCc2ccccc2)cc1 | 2.1 | -7.2 | -3.4 | 3.1 | x | x
CSCc1cc(N(C)C)nc(SCc2ccc(Cl)c(Cl)c2)n1 | -6.3 | 20.9* | 10.5 | 0.0 | -14.9 | -14.2
CCc1c2c3n4c1CCC[C@@H]4C[C@@H]3O[Si](C(C)C)(C(C)C)OC(C)C2=O (stereo not given in full) | x | 5.2 | x | x | x | x
Cc1cccc(/C=N/NC(=O)c2ccc3c(c2)OCCO3)c1O | x | 30.5* | 7.5 | -13.4 | 19.4* | 2.7
NC(Cc1ccccc1)c1csc(Nc2nncc3ccccc23)n1 (stereo not given) | x | 14.8 | x | x | x | x
CSCCC(NC(=O)COc1ccccc1)C(=O)N(C)CC(=O)Nc1c(C)cccc1C (stereo not given) | -0.4 | 20.7* | x | -4.0 | 0.5 | -17.2
FC(F)(F)c1ccc(Cn2ccc3ccc(-c4ccc5ccn(Cc6ccccc6)c5c4)cc32)cc1 | x | 17.0 | x | x | x | x
COc1ccccc1NC(=O)NNC(=O)c1ccc2ccccc2c1O | -6.2 | 30.0* | 1.7 | 8.5 | 35.9* | 5.4 | BODIPY interf DR=>122
CCOC(=O)c1sc(NC(C)=O)nc1C | -0.7 | 22.7* | -5.1 | 2.9 | 2.8 | -8.1
O=C(NNC(=S)Nc1ccc(Br)cc1)c1ccccc1 | -1.3 | 19.9* | -5.2 | 4.0 | 21.7* | 6.7*
Cc1ccc(S(=O)(=O)N2CCCC(N3CCOCC3)C2)cc1Cl (stereo not given) | 0.2 | 19.4* | 0.4 | -2.0 | -2.2 | -9.5
SMILES | NR3A LBD binder | sPLA2-III inh | SUMO HTRF inh | UBC13 polyUb | sPLA2 confirm | BODIPY interf | others
CN(C)c1ccc(NC(=O)c2cccc(C(=O)Nc3ccc(N(C)C)cc3)n2)cc1 | -0.7 | 28.1* | -4.2 | -11.6 | 36.0* | -11.3 | BODIPY interf DR=>122
CCOc1ccccc1NC(=O)CCCN1C(=S)NC(C)(C)CC1C (stereo not given) | 0.9 | 21.5* | 3.1 | 8.2 | 19.9* | -9.3
Cc1cccc(/C=N\NC(=O)c2ccc(Cl)cc2)c1O | 10.1* | 37.2* | 27.9 | -1.4 | 22.4* | 4.8
CCNC(=O)c1cc2c(c(-c3cccc(-c4cncnc4)c3)n1)[C@@H](CCO)N(C(C)=O)C2 | x | 21.2* | x | x | -2.2 | -9.6
S=c1[nH]nc(Cc2cccc3ccccc23)o1 | 7.7 | 24.5* | -3.3 | -5.1 | 13.8 | 3.2
COc1ccc(OC)c(C(=O)c2ccc(C(=O)Nc3ccc4ccccc4c3)cc2)c1 | 5.0 | -4.3 | 6.0 | -7.8 | x | x
COc1ccc(C(=O)NC(=S)NNC(=O)c2c(-c3ccccc3)noc2C)cc1OC | -2.9 | 19.9* | -53.5 | -9.7 | 29.1* | -9.7 | BODIPY interf DR=>122
Cc1ccc2c(c1)c1c3n2CCN(C(=O)CN2CCN(C)CC2)C3CCC1 (stereo not given) | 0.1 | -1.7 | 25.8 | 7.5 | x | x
CCOC(=O)N1CCN(C(=O)c2cc3c(s2)-c2ccccc2OC3)CC1 | -2.2 | -3.4 | 20.6 | 20.5 | x | x
COC(=O)[C@]12C[C@H](CC(=O)N3CCC(c4ccccc4)CC3)C(=O)N(Cc3ccco3)C1=C[C@H](C(C)C)O[C@@H]2C1CC1 | x | -9.2 | x | x | x | x
CCOC(=O)N1CCN(C(=O)C[C@H]2C[C@@]3(C(=O)OC)C(=C[C@H](C4CCCC4)O[C@@H]3C)N(CCc3ccc(OC)c(OC)c3)C2=O)CC1 | x | -7.5 | x | x | x | x
CN1CC(=O)N2[C@@H](C[C@]3(c4c[nH]c5ccccc45)c4ccccc4N(S(=O)(=O)c4ccccc4)[C@H]23)C1=O | x | -10.6 | x | x | x | x
COc1ccc2ccccc2c1/C=N/NC(=S)Nc1cc(S(=O)(=O)N2CCOCC2)ccc1N1CCOCC1 | -10.2 | 1.3 | 6.1 | -3.6 | x | x
O=C1c2ccccc2C(=O)N1c1cccc2cccnc12 | -1.2 | 22.3* | 73.6* | -3.6 | -1.8 | -5.8
CCOc1ccc(OCC)c(NC(=O)CCCN2C(=S)NC(C)(C)CC2C)c1 (stereo not given) | 0.9 | 24.9* | -13.3 | -3.0 | 23.7* | -12.7
CCCC[C@@H]1C(=O)N2N=Cc3ccccc3[C@H]2N2N=Cc3ccccc3[C@@H]12 | x | 5.6 | x | x | x | x
CC(=O)c1c(C)[nH]c(-c2ccccc2)c1C | -0.4 | 28.0* | -2.7 | -2.4 | 11.1 | 1.9
Cc1ccc(S(=O)(=O)N2CCC(C(=O)NCc3cccs3)CC2)cc1 | x | -7.9 | x | x | x | x
COC(=O)[C@]12C=CCN1[C@H](c1ccc(C(F)(F)F)cc1)c1c(c3ccccc3n1S(=O)(=O)c1ccc(C)cc1)C2 | x | 6.0 | x | x | x | x
Cc1ccccc1NC(=S)c1nc2ccccc2[nH]1 | -1.9 | 44.6* | -134.8 | x | 31.4* | 2.8 | BODIPY interf DR=>122
CC(C)(C)c1ccc(S(=O)(=O)N2CCC(C(=O)NCc3cccs3)CC2)cc1 | x | 4.1 | x | x | x | x
COc1cc([N+](=O)[O-])ccc1N | -6.5 | 28.4* | -6.3 | -2.8 | 2.2 | -4.2
COc1ccccc1C(=O)NNC(=S)Nc1ccccc1 | 4.6 | 7.8 | -22.2 | x | x | x
CCCCNC(=O)C[C@@H]1C(=O)N(Cc2ccc(OC)cc2)C2=CCN(C(=O)OC(C)(C)C)C[C@]21C(=O)OCC | x | -6.7 | x | x | x | x
Cc1cc2nc3c(=O)n(CCc4ccccc4)c(=O)[nH]c3nc2cc1N | -6.3 | -53.4 | 45.8 | -196.2 | x | x
O=C(O)C(C/C(=N/O)c1ccc(Br)cc1)P(=O)(c1ccccc1)c1ccccc1 (stereo not given) | -0.4 | 21.3* | 25.8 | -1.2 | 1.8 | -6.6
Cc1cc(C)nc(N/N=C/c2ccccc2Cl)n1 | 0.2 | 1.5 | 19.8 | 6.2 | x | x
CCC1=NN(C(=O)c2ccccc2[N+](=O)[O-])C(O)(c2ccccc2)C1 (stereo not given) | x | 22.7* | x | x | 6.7 | -1.2
COC(=O)C1CN(Cc2ccc(F)cc2)CCS(=O)(=O)N1Cc1ccc(F)cc1 (stereo not given) | x | -6.3 | x | x | x | x
